# SARS PLP yeast – qHTS of Yeast-based Assay for SARS-CoV PLP; 330,000 tested, 0.19% active; Potency, µM (doses to about 32.9 µM), most hits filed as activators; S. cerevisiae expressing SARS-CoV PLpro, growth rescue; calls by dose curve; further: nearly all actives have a fitted effect of over 55% in size
# Pf growth 48h – Primary qHTS for delayed death inhibitors of the malarial parasite plastid, 48 hour incubation. 310,000 tested, 5.9% active. P. falciparum luciferase growth in erythrocytes, 48 h. Potency, µM (doses to about 28.7 µM), actives largely listed as inhibitors
#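 Growth was read as firefly luciferase luminescence after a 48 h, 37 C, 5% CO2 exposure of compounds to reporter-bearing P. falciparum cultures (0.1% parasitemia, 2% hematocrit final) in Albumax-supplemented RPMI 1640.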
# Sm TGR inh – qHTS Assay for the Inhibitors of Schistosoma Mansoni Peroxiredoxins; AID 485364, 2010; Potency, µM (doses to about 114 µM), most hits filed as inhibitors; Schistosoma mansoni thioredoxin glutathione reductase (TGR), Q962Y6; purified TGR, DTNB reduction, TNB absorbance 405 nm; 360,000 tested, 3% active; further: nearly all actives have a fitted effect of over 60% in size
#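 First, TGR (20 nM dispensed) and NADPH were mixed with compound. Second, a 15 min room-temperature incubation followed. Third, further NADPH and then DTNB were added to start the reaction. Finally, TNB absorbance was monitored kinetically.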
# Pf growth 96h – Primary qHTS for delayed death inhibitors of the malarial parasite plastid, 96 hour incubation. P. falciparum luciferase reporter growth, 96 h. Potency, µM (highest dose often 28.7 µM), most hits filed as inhibitors. 320,000 tested, 6.9% active
#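 96 h incubation, 37 C, 5% CO2, of luciferase-reporter P. falciparum-infected RBCs (2% hematocrit, 0.05% parasitemia final) with test compounds; endpoint luminescence.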
# A number is an active result; n = inactive; u = inconclusive; x = no result shown; [ ] = another dose, or the depositor's remark. Only some compounds are listed: those with a hit (about 12% of all), similar ones and a draw of the others. Unless noted, the call rests on the fitted dose curve; in most records, active means well fitted curve in the direction sought with a large enough effect; inconclusive means small, poorly fitted or top-dose-only effect, or another doubt; inactive means no such curve, though single readings can be large; an effect the other way counts as inactive or inconclusive.
SMILES,SARS PLP yeast,Pf growth 48h,Sm TGR inh,Pf growth 96h
COc1ccc(C(=O)N2CCCCC2CCN2CCCCC2)cc1 (centres undefined),x,x,n,x
COc1ccccc1OCC(=O)N/N=C/c1cccc2cccnc12,n,n,n,13µM
Clc1ccc(C2=NN(c3ccccc3)C(c3ccco3)C2)cc1 (centres undefined),n,n,n,u
Cc1nonc1OCCNCc1c(C(=O)N2CCCCCCC2)nc2ccc(Cl)cn12,n,3.7µM,u,n
COc1ccc2cc(S(=O)(=O)N3CCCC3)ccc2c1,n,n,n,6.57µM
COc1cc(C)ccc1OCc1cc(C(=O)N2CCN(C)C[C@@H]2c2ccccc2)no1,n,u,n,n
COc1ccc(CCNC(=O)c2cc3c(=O)n(C)c4ccccc4c3s2)cc1OC,x,x,n,x
Cc1ccc(-n2ncc3c(=O)n(CC(=O)N4CCCCCC4)cnc32)cc1,n,n,n,x
CCOc1ccc(NC(=O)CSc2nnc(C3CC3)n2C)cc1,n,n,x,2.1µM
CC(C)C(=O)N1CCc2cc(-c3csc(N)n3)ccc21,u,10µM,n,n
O=Cc1ccc(OC(=O)CCCCC(=O)Oc2ccc(C=O)cc2)cc1,n,u,n,0.0033µM
CN(C)C1=NC[C@H](Cc2ccccc2)N1CCc1cccc(F)c1,n,u,n,u
COc1ccc(-c2nc3cc(NC(=O)Cc4ccc(OC)c(OC)c4)ccc3o2)cc1,n,n,n,4.1µM
COc1ccccc1CN(C)C(=O)c1ccc2c(c1)NC(=O)CS2,n,x,n,u
O=C(Nc1ccc(S(=O)(=O)N2CCCC2)cc1)c1cccs1,n,u,n,u
COCCn1nnnc1C(c1cc2cc(OC)ccc2[nH]c1=O)N1CCC(Cc2ccccc2)CC1 (centres undefined),n,11.7µM,n,n
C=CCOc1cccc(C2C(C(=O)c3ccc(C)o3)=C(O)C(=O)N2CCN(C)C)c1 (centres undefined),n,n,35µM,3.7µM
COc1ccc(N2C(=O)CC2(/C=C/c2ccccc2OC)C(=O)NC2CCCC2)cc1 (centres undefined),n,12µM,n,n
N=c1ccn(Cc2ccc(Cl)cc2Cl)cc1,n,x,n,1.47µM
CC1CCN(CCCNS(=O)(=O)c2ccc3c(c2)CCN3C(=O)C2CC2)CC1,n,n,n,u
CCOC(=O)c1cc2c(=O)n3ccccc3nc2n(CC2CCCO2)c1=NC(=O)c1ccccc1C (centres undefined),x,x,n,x
COc1ccccc1OCC(=O)N/N=C/c1c(O)ccc2ccccc12,u,2.6µM,n,u
Cc1ccc(C)c2c1cc(C)c1nnc(SCC(=O)N3CCCc4ccccc43)n12,n,n,n,n
COc1ccc(N(C(=O)c2ccco2)C(C(=O)NC2CCCC2)c2ccc(N(C)C)cc2)cc1OC (centres undefined),n,13µM,n,n
COc1cccc(-n2c(=O)c3c(C)c(C(=O)N(C)C)sc3n(Cc3ccc(F)cc3Cl)c2=O)c1,x,x,n,x
SMILES,SARS PLP yeast,Pf growth 48h,Sm TGR inh,Pf growth 96h
Cc1cc([N+](=O)[O-])nn1CC(=O)NCc1ccccc1,n,n,u,n
CNc1cccc2c1C(=O)c1ccccc1C2=O,n,n,n,2.9µM
Cc1occc1-c1nnc(SCC(=O)N2CCCCC2)n1C,n,n,n,n
COc1cc(C(=S)N2CCN(C(c3ccccc3)c3ccccc3)CC2)cc(OC)c1O,n,u,n,n
COc1ccc(CNC(=O)Cc2c(C)c3cc4c(C)coc4cc3oc2=O)cc1,x,x,n,x
COc1ccc(Cl)cc1NC(=O)c1cc(-c2ccccc2O)n[nH]1,n,10µM,n,10µM
Cc1ccc(C(=O)Nc2ccc(Br)cc2)cc1S(=O)(=O)NCc1ccccc1,x,x,n,x
Cc1ccc(Cn2ccnc2SCC(=O)Nc2ccccc2C(F)(F)F)cc1,x,x,n,x
O=C(Nc1ccc(-c2nc3ncccc3o2)cc1)c1ccc(Br)o1,n,u,u,x
CCCCOc1ccc(C(=O)Nc2onc3c2CCCC3)cc1,x,x,n,x
COc1ccccc1N1CCN(C(=O)CCNC(=O)c2ccco2)CC1,n,n,n,n
COc1cc(CN(C)c2ccc(S(=O)(=O)N3CCCC3)cn2)ccc1OC(F)F,n,14.7µM,n,u
Cn1c(=O)c2c(nc(NN=C3CCCCC3)n2C)n(C)c1=O,n,n,12.6µM,n
CCOC(=O)c1ccc(Nc2ccc(-c3ccc(OC)c(OC)c3)nn2)cc1,n,11.7µM,n,n
Cc1ccc(S(=O)(=O)c2c(N)n(/N=C/c3ccco3)c3nc4ccccc4nc23)cc1C,n,2.08µM,u,3.29µM
CC(=O)c1cnc2nc(SCc3ccc(C)cc3)nn2c1C,n,n,n,13µM
CC(=O)Nc1ccc(S(=O)(=O)NC(C(=O)O)C2=CCC=CC2)cc1 (centres undefined),n,n,n,3.7µM
CCCCN(CC)CCCNC(=O)Nc1sc2nc3n(c(=O)c2c1C)CCC(C)CC3 (centres undefined),x,x,n,x
CSCCC(NS(=O)(=O)c1ccc2c(c1)oc(=O)n2C)C(=O)N1CCN(c2cccc(Cl)c2)CC1 (centres undefined),x,x,n,x
COc1cc(C(=O)Nc2ccc(NC(=O)c3cccc(Cl)c3)nc2)cc(OC)c1OC,n,2.62µM,n,n
C=CCN1C(=O)c2ccccc2Sc2ccc(C(=O)NCC(OC)OC)cc21,n,u,n,u
O=C(CCC(=O)N1CCN(c2ccc(O)cc2)CC1)c1cccs1,n,13µM,56µM,7.4µM
CCCN1C(=O)C2(c3ccccc31)c1c(oc3ccccc3c1=O)C(=O)N2CCCOC(C)C (centres undefined),x,x,n,x
COc1ccc(CCNC(=O)c2cc3sc(Cl)cc3n2C)cc1OC,n,n,n,9.28µM
COc1cccc(-c2c(C#N)c(N)nc3c2c(C)nn3-c2ccccc2)c1O,n,0.37µM,n,0.52µM
SMILES,SARS PLP yeast,Pf growth 48h,Sm TGR inh,Pf growth 96h
COc1ccc(CN(CCc2ccccc2)Cc2ccccc2)cc1OC,n,8.28µM,n,u
Cc1cccc(NS(=O)(=O)c2cc3c(cc2C)n(C)c(=O)c(=O)n3C)c1,n,u,n,13µM
CCCCNC(=O)c1c(N)n(/N=C/c2ccccn2)c2nc3ccccc3nc12,n,n,n,1.47µM
Cc1c(C)c2ccc(OC(C)C(=O)N3CC[C@@]4(O)CCCC[C@H]4C3)cc2oc1=O (some centres undefined),n,n,n,9.28µM
O=Cc1[nH]c2ccccc2c1N(C(=O)CCl)c1ccccc1,n,n,0.891µM,n
OCCC1CN(Cc2ccc3nsnc3c2)CCN1CCc1ccccc1 (centres undefined),n,n,n,12µM
COc1cc(C)c(Cl)cc1S(=O)(=O)NCCc1c(C)[nH]c2ccccc12,x,x,n,x

# Compound activity (PubChem)
